From ChEMBL document CHEMBL1961873, “Compounds: GSK PKIS; Assays: Nanosyn kinase panel” (2012)

Tests used:
[1] = target: Death-associated protein kinase 1 (Homo sapiens) (UniProt P53355); conditions: at 1 µM;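 also: each value is a mean inhibition figure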
[2] = target: T1, Serine/threonine-protein kinase DCLK2 (Homo sapiens) (UniProt Q8N568); conditions: at 0.1 µM
T1 sequence (whole entry): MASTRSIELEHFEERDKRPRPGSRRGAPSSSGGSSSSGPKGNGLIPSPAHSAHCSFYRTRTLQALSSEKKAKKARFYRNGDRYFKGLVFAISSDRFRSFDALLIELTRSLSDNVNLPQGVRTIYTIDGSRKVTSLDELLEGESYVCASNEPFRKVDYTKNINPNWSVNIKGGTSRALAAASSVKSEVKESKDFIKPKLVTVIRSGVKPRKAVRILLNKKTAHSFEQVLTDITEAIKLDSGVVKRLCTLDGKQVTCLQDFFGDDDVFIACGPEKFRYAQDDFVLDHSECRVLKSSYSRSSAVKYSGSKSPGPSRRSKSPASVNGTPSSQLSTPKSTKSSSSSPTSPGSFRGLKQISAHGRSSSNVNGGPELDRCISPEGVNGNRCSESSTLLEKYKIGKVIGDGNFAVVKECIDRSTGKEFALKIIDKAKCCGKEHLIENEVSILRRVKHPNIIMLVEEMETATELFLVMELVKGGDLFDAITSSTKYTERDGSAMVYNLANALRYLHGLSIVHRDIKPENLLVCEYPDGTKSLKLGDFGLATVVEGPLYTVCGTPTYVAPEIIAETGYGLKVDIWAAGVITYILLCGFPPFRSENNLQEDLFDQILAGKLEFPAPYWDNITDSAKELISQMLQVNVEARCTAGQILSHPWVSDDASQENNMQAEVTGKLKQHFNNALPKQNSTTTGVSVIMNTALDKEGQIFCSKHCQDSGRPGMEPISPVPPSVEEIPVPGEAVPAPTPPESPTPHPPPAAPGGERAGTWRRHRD

[3] = target: T1, Serine/threonine-protein kinase DCLK2 (Homo sapiens); conditions: at 1 µM
[4] = target: MAP kinase-activated protein kinase 2 (Homo sapiens) (UniProt P49137); conditions: at 0.1 µM
[5] = target: MAP kinase-activated protein kinase 2 (Homo sapiens) (UniProt P49137); conditions: at 1 µM
[6] = target: MAP kinase-activated protein kinase 3 (Homo sapiens) (UniProt Q16644); conditions: at 0.1 µM
[7] = target: MAP kinase-activated protein kinase 3 (Homo sapiens) (UniProt Q16644); conditions: at 1 µM
[8] = target: Serine/threonine-protein kinase MARK1 (Homo sapiens) (UniProt Q9P0L2); conditions: at 0.1 µM
[9] = target: Serine/threonine-protein kinase MARK1 (Homo sapiens) (UniProt Q9P0L2); conditions: at 1 µM
[10] = target: MAP/microtubule affinity-regulating kinase 3 (Homo sapiens) (UniProt P27448); conditions: at 0.1 µM;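 also: mean percent inhibition of MARK3 kinase activity, measured within the GSK PKIS screening panel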
MAP/microtubule affinity-regulating kinase 3 (Homo sapiens), sequence (P27448 whole entry, looked up): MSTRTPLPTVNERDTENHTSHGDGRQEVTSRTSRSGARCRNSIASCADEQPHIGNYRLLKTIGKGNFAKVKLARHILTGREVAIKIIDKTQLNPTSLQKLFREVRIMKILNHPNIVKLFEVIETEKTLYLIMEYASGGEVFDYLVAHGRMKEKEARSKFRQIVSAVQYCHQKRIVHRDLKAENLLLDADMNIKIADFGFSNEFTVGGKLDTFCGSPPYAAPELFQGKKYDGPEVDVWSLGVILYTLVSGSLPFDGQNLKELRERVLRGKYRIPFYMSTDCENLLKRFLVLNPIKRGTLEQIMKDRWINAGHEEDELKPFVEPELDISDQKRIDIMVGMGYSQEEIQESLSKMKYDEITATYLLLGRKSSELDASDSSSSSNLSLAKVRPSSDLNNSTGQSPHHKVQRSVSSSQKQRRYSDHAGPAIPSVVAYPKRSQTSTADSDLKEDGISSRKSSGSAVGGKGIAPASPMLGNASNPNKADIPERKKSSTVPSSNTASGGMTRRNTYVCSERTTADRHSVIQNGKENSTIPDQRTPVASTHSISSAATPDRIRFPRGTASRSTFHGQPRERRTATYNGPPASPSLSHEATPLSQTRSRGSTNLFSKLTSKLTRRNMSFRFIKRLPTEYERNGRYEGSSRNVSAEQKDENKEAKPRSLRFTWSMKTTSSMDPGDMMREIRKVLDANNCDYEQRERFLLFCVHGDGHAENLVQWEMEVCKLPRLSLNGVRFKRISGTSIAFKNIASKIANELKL

MAP kinase-activated protein kinase 2 (Homo sapiens), sequence (P49137 whole entry, looked up): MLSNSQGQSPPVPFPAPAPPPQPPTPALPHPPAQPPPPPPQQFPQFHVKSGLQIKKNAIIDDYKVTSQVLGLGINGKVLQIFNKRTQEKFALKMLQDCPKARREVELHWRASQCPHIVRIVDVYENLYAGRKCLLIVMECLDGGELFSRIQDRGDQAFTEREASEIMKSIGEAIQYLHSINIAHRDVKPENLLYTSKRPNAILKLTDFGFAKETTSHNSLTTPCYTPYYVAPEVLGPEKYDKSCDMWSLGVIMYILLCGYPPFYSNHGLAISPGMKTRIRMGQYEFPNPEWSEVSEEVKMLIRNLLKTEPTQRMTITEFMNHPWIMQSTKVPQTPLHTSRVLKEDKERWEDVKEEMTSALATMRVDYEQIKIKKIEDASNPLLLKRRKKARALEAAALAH
MAP kinase-activated protein kinase 3 (Homo sapiens), sequence (Q16644 whole entry, looked up): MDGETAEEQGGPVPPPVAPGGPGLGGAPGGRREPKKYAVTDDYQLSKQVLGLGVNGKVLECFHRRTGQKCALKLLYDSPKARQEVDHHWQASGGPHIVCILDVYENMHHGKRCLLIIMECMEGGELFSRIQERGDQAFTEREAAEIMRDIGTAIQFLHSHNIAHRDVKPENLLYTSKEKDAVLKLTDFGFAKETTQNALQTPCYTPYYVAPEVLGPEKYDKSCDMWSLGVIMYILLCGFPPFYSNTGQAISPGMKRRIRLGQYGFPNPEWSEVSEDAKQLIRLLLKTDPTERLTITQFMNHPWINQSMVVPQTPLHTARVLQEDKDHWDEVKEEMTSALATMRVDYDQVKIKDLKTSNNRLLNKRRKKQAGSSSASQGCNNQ
Serine/threonine-protein kinase MARK1 (Homo sapiens), sequence (Q9P0L2 whole entry, looked up): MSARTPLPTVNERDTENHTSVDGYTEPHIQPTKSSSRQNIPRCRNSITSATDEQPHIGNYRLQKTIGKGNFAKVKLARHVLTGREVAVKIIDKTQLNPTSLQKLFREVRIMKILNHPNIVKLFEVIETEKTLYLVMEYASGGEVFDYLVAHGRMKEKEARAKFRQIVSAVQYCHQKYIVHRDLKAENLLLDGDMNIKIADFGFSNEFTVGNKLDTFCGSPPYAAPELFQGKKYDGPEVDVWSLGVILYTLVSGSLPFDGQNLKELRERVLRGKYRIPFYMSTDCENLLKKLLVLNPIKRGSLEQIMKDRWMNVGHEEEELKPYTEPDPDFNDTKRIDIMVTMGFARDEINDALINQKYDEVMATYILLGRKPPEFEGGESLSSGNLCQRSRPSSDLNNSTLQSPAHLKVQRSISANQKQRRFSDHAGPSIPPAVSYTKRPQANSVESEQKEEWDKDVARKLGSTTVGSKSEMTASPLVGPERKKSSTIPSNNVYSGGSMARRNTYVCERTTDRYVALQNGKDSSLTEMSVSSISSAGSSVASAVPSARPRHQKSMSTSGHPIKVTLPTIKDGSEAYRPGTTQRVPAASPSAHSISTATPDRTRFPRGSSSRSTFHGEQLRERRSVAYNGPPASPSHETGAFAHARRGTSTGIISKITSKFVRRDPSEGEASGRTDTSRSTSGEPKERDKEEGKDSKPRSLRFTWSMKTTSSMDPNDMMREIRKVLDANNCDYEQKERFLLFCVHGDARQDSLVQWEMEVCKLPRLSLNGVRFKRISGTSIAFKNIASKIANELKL
Death-associated protein kinase 1 (Homo sapiens), sequence (P53355 whole entry, looked up): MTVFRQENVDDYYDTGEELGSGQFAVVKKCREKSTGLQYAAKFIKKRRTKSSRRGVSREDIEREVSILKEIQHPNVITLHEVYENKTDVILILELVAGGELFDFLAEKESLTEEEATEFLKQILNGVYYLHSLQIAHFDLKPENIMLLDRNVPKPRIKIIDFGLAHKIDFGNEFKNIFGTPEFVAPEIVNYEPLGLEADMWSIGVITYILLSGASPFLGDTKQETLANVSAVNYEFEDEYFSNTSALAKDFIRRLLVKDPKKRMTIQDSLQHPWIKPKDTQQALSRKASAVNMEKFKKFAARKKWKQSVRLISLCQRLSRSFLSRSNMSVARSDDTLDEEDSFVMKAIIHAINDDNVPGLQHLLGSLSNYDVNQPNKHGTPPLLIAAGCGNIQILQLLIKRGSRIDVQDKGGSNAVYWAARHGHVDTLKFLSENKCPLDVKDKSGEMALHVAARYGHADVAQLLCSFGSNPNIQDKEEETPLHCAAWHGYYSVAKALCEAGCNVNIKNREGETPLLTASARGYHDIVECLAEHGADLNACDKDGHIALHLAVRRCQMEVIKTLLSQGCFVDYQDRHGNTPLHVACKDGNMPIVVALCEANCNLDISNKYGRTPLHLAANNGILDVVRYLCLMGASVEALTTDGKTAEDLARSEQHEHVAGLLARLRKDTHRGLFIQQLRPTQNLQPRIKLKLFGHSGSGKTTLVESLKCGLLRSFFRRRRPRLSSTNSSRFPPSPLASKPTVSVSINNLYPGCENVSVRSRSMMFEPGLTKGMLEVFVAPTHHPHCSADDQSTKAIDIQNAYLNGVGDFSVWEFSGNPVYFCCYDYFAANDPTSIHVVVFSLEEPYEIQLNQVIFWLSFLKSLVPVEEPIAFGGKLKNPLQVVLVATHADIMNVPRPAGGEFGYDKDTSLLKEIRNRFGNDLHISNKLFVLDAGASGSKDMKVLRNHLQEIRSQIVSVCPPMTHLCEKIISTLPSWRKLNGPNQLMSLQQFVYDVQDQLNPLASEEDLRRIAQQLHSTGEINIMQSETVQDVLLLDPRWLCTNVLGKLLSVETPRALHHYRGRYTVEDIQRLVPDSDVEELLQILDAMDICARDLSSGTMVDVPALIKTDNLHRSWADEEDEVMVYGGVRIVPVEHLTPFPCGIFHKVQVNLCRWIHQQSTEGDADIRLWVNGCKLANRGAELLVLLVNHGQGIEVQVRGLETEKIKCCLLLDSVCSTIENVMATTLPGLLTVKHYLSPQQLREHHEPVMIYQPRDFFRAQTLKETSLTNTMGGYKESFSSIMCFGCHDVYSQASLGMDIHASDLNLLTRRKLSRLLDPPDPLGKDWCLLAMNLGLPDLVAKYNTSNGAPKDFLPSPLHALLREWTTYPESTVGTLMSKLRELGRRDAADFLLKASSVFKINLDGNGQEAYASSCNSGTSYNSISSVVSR

Row | Structure (SMILES) | inhibition [1] | inhibition [2] | inhibition [3] | inhibition [4] | inhibition [5] | inhibition [6] | inhibition [7] | inhibition [8] | inhibition [9] | inhibition [10]
1 | CCS(=O)(=O)c1ccc(OC)c(Nc2nccc(N(C)c3ccc4c(C)n[nH]c4c3)n2)c1 | 4.98% | -0.1% | 2.14% | 2.62% | 1.63% | 3.91% | 6.4% | 2.93% | 3.99% | 3.81%
2 | CCn1c(-c2nonc2N)nc2c(C#CC(C)(C)O)nc(OCCNC)cc21 | -0.74% | -0.8% | -0.85% | 1.85% | 2.88% | 2.43% | 3.56% | 1.55% | 10.3% | 0.62%
3 | NS(=O)(=O)c1cccc(Nc2cc(-c3ccc(F)cc3)n[nH]2)c1 | 11.9% | 0.71% | -0.18% | 4.39% | 4.71% | 9.87% | 9.68% | 3.98% | 17.5% | 5.25%
4 | C[C@@H](Oc1cc(-n2cnc3ccc(OCC4CCN(C)CC4)cc32)sc1C(N)=O)c1ccccc1C(F)(F)F | 3.7% | -1.44% | 0.02% | -1.73% | -1.24% | -0.96% | -1.6% | 8.37% | 50.7% | 6.29%
5 | NC(=O)c1cccc(Nc2nccc(Nc3cccc(F)c3)n2)c1 | -2.63% | -0.56% | 0.44% | 0.22% | 0.05% | 1.51% | 1.85% | 0.81% | 2.94% | 1.98%
6 | NC(=O)c1sc(-n2cnc3ccccc32)cc1OCc1ccccc1Br | 10.6% | -1% | -0.82% | 4.58% | 6.13% | 8.98% | 12.7% | 2.32% | 5.92% | -0.1%
7 | c1ccc(Nc2ncc(-c3ccccc3)o2)cc1 | 5.31% | 0.92% | 3.72% | 1.35% | 2.04% | 4.43% | 5.91% | 1.31% | 4.58% | 1.16%
8 | N#Cc1c(NC(=O)c2ccccc2F)sc2c1CCCC2 | -2.35% | -1.75% | 0.7% | -1.29% | -0.76% | -0.73% | -1.26% | 1.09% | 2.84% | -2.32%
9 | COC(=O)c1cncc(/C=C/c2c(C)cc(O)cc2C)c1 | 5.55% | 1.84% | 1.18% | 1.83% | 2.28% | 2.97% | 3.34% | 2.55% | 2.79% | 2.68%
10 | COc1ccc2ncnc(Nc3ccc(OCc4ccccc4)cc3)c2c1 | 3.26% | -5.53% | -8.44% | 1.42% | -2.28% | 2.72% | 4.71% | 1.85% | 3.7% | 1.64%
11 | O=C(Nc1ccc(Oc2ccc3[nH]c(NC(=O)c4ccco4)nc3c2)cc1)Nc1cc(C(F)(F)F)ccc1F | -1.29% | -4.07% | -5.38% | -0.82% | -1.43% | 2.85% | 16.3% | -1.16% | 0.35% | -0.52%
12 | Cc1ccc2c(c1)/C(=N/Nc1ccc(S(N)(=O)=O)cc1)C(=O)N2 | 1.29% | 6.62% | -0.15% | -0.81% | -0.37% | 2.9% | 1.35% | 0.5% | 3.86% | -0.22%
13 | Nc1nccc(C#Cc2cncnc2Nc2ccc(OCc3cccc(F)c3)c(Cl)c2)n1 | 5.3% | 1.36% | 0.82% | 1.66% | 1.43% | 2.38% | 4.95% | 5.72% | 10.4% | 4.09%
14 | CN1CCN(C(=O)c2ccc(NC(=O)Nc3ccc(N(C)c4ccnc(Nc5ccc(CS(C)(=O)=O)cc5)n4)cc3)cc2)CC1 | 2.64% | -0.43% | 0.81% | 0.81% | 1.86% | 2.24% | 3.23% | 1.73% | 15.2% | 2.96%
15 | Cc1ccc2c(-c3ccnc(Nc4cccc(C(F)(F)F)c4)n3)c(-c3ccccc3)nn2n1 | -5.56% | 0.64% | 2.53% | -1.16% | -0.78% | 15.6% | 27.2% | 1.58% | 4.76% | -0.41%
16 | CS(=O)(=O)CCNCc1nc(-c2ccc3ncnc(Nc4ccc(OCc5cccc(C(F)(F)F)c5)cc4)c3c2)cs1 | 2.59% | -1.01% | 0.18% | 0.97% | 1.7% | 2.23% | 2.67% | 1% | 1.98% | 0.8%
17 | CN(C)c1cc2c(Nc3ccc4c(cnn4Cc4ccccc4)c3)ncnc2cn1 | 4% | 0.57% | -0.18% | 1.53% | 1.29% | 2.73% | 2.81% | 2.96% | 3.22% | 0.52%

Row | Structure (SMILES) | inhibition [1] | inhibition [2] | inhibition [3] | inhibition [4] | inhibition [5] | inhibition [6] | inhibition [7] | inhibition [8] | inhibition [9] | inhibition [10]
18 | [O-][S+]1CCN(Cc2ccc(-c3ccc4ncnc(Nc5ccc(OCc6ccccc6)c(Cl)c5)c4c3)o2)CC1 | 0.97% | 0.43% | 1.8% | 1% | 0.44% | 6.01% | 8.71% | 1.37% | 2.21% | -0.92%
19 | CCn1c(-c2nonc2N)nc2ccc(F)cc21 | 10.7% | 0.68% | 0.5% | 2.81% | 3.62% | 4.6% | 5.57% | 14.8% | 6.7% | 2.41%
20 | Cc1cc(-c2ccccn2)cc(C)c1/C=C/c1cncc(-c2nn[nH]n2)c1 | 4.15% | -0.19% | 1.55% | 2.23% | 2.74% | 4.19% | 6.94% | 1.24% | 4.82% | 2.15%
21 | Cc1ccc2c(-c3ccnc(Nc4ccc5c(c4)OCCO5)n3)c(-c3ccc(C(F)(F)F)cc3)nn2n1 | 1.35% | -1.42% | -0.35% | 0.41% | -0.12% | 2.89% | 10.8% | 1.39% | 2.56% | -1.05%
22 | NS(=O)(=O)c1ccc(-c2cc3ccncc3cc2OCc2ccccc2)cc1 | 1.02% | 0.91% | 3.41% | 1.47% | 1.1% | 5.12% | 6.72% | 0.77% | 3.63% | -0.26%
23 | Nc1nccc(-c2c(-c3ccc(F)cc3)nn3cc(C(F)(F)F)ccc23)n1 | 1.3% | -1.79% | -1.22% | -0.92% | -1.14% | 5.47% | 19.9% | -0.24% | -0.05% | -0.09%
24 | CCS(=O)(=O)c1ccc(OC)c(Nc2ncc(-c3cccc(OC)c3)o2)c1 | 4.19% | 0.56% | -0.14% | 0.86% | 0.67% | 1.43% | 3.53% | 1.2% | 2.37% | 3.96%
25 | COc1cc(/C=N/Nc2ncnc3c2cnn3C(C)C)ccc1O | 0.9% | 2.33% | 1.29% | 0.78% | 0.4% | 0.97% | 0.08% | 2.39% | 4.77% | 0.28%
26 | COc1cc2ncn(-c3cc(OCc4ccccc4S(C)(=O)=O)c(C#N)s3)c2cc1OC | 6.48% | 1.77% | 0.47% | 1.6% | 1.54% | 3.38% | 4.59% | 36.9% | 80% | 49.6%
27 | OCc1ccc(-c2nc(-c3ccccn3)c(-c3ccc4c(c3)OCO4)[nH]2)cc1 | 6.09% | 2.19% | 2.76% | 1.95% | 1.87% | 3.91% | 6.87% | 4.66% | 4.32% | 4.6%
28 | COc1cccc(-n2ncc3c(N/N=C/c4ccc(S(C)(=O)=O)cc4)ncnc32)c1 | -2.35% | -3.49% | -3.25% | -0.57% | -0.87% | -0.21% | -1.31% | 0.85% | 4.83% | 0.34%
29 | CN(c1ccc(NC(=O)Nc2ccc(OC(F)(F)F)cc2)cc1)c1ccnc(Nc2cccc(S(N)(=O)=O)c2)n1 | 2.02% | -2.05% | 0.7% | 0.67% | -0.37% | 2.5% | 7.62% | 0.28% | 2.36% | 1.62%
30 | Nc1nccc(-c2c(-c3ccc(F)cc3)ncn2CCCN2CCOCC2)n1 | 5.9% | 2.38% | -0.25% | 2.78% | 2.33% | 9.94% | 23.5% | 3.81% | 6.99% | 2.18%
31 | FC(F)(F)c1ccc(-c2nn3ncccc3c2-c2ccnc(Nc3ccc4c(c3)OCCO4)n2)cc1 | 1.79% | 5.13% | 2.77% | 3.11% | 3.56% | 10.3% | 30.6% | 4.61% | 6.64% | 5.66%
32 | c1ccc(Cc2nc3ccc(Nc4ncnc5ccccc45)cc3[nH]2)cc1 | 5.17% | -0.21% | 1.02% | 1.39% | 1.85% | 3.82% | 4.05% | 1.85% | 6.13% | 1.67%
33 | Oc1cccc(-c2nc(-c3ccccc3)[nH]c2-c2ccncc2)c1 | 6.12% | 2.33% | 0.39% | 1.62% | 1.79% | 11.7% | 25.4% | 1.58% | 4.27% | 3.78%
